An excerpt weighted towards active compounds, which were near 2.1% of everything screened.
YB-1 expr inh = inhibitors of YB-1 gene expression, primary screen, cell-based, fluorescence; U2OS, qRT-PCR YB-1 vs CDIP delta delta Cp, 16 h; stronger effect = higher value; zero = DMSO, each unit about twofold; delta delta Cp (YB-1 minus CDIP) (test concentration not listed); 0.37% of 30,000 active;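 active = delta delta Cp rounded down to an integer at or above 3, about 3 SD of DMSO wells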;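 also: higher means less YB-1 transcript or more CDIP transcript relative to DMSO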
U2OS ROS induce = ROS inducers in U2OS cancer cells, primary screen, cell-based, H2DCF-DA fluorescence; AID 624156, 2012; 2% of 46,000 active; U2OS ROS induction; ROS induction (% of piperlongumine), % at 10 µM; in the data active = ROS induction above about 79%, passing the limit was not always enough;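 also: 0% = DMSO vehicle median and 100% = reference compound median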
The depositor's hits bear a star; . = no result shown.

SMILES	YB-1 expr inh	U2OS ROS induce
Cc1ccc(S(=O)(=O)N2CCN(c3nc(NC4CCCC4)c4ccccc4n3)CC2)cc1	.	152*
COC(=O)C1=NNC2(C)C(=O)N(c3ccccc3)C(=O)C12 (stereo unspecified)	.	-9
C/C=C/[C@H](CC(=O)N1Cc2ccccc2C[C@H]1CO)[Si](C)(C)c1ccc(OC)cc1	0.29	94*
COc1ccccc1OCC(=O)Nc1cccc(-c2nnc(-c3ccccc3)o2)c1	.	-2
O=C(O)c1ccc(CNCc2ccccc2)s1	.	-14
CCC(C)Nc1cc(C)c(C#N)c2nc3ccccc3n12 (stereo unspecified)	.	58
CCOC(=O)c1oc2cc(O)c(CC)cc2c(=O)c1-c1ccc2c(c1)OCCO2	.	36
COC(=O)c1ccc(O)c(/C=N/N(CCO)C2=NS(=O)(=O)c3ccccc32)c1	.	17
C[C@H](CO)N1C[C@H](C)[C@H](CN(C)S(C)(=O)=O)Oc2c(NC(=O)c3cnccn3)cccc2C1=O	4.7*	-8
CCOc1cccc2cc(C(=O)Nc3nccs3)c(=Nc3cccc(C(F)(F)F)c3)oc12	.	-6
COc1cc(CN(C)Cc2cccc3ccccc23)c([N+](=O)[O-])cc1OC	.	133*
CC(=C1C(=O)c2ccccc2C1=O)N1CCC(C(N)=O)CC1	.	-21
Cc1ccc(S[C@]2(C(=O)NC3CC3)CC(=O)N(C3CCCCC3)[C@@H]2c2ccc(CO)cc2I)cc1	-0.064	11
C[C@@H]1CN([C@@H](C)CO)C(=O)c2cccc(NS(=O)(=O)c3ccccc3)c2O[C@H]1CN(C)Cc1ccc(Cl)c(Cl)c1	0.21	151*
Cc1ccc2nc(-c3ccncc3)cc(C(=O)NC(C)c3cnn(C)c3C)c2c1 (stereo unspecified)	.	2
O=C(CSc1nc2ccccc2c2nc3ccccc3n12)NCCc1ccccc1	.	53
O=C(C1CCN(c2ncnc3c2sc2cccc(F)c23)CC1)N1CCCCCC1	.	24
CCCNC(=O)[C@@]1(Sc2ccc(C)cc2)CC(=O)N(C2CCCCC2)[C@@H]1c1ccc(CO)cc1I	0.25	162*
COc1cc(C)c(Br)cc1S(=O)(=O)NCCN1CCOCC1	.	142*
Cc1cccn2cc(CNC(=O)C(C)(C)C)nc12	.	-7
CCOC(=O)c1sc2cc(OC)ccc2c1Cl	.	3
CCc1nn(Cc2ccccc2)c(=O)c2cc3cc(C)ccc3n12	.	16
CCC(C(=O)N1CCN(c2cc(C)ccc2C)CC1)n1sc2ccccc2c1=O (stereo unspecified)	.	-6
CC1(C)CC(=O)C=C(SCC(=O)Nc2cc(C(F)(F)F)cc(C(F)(F)F)c2)S1	-0.025	7
COc1ccc(-c2cc(C(=O)NC3CCCCC3C)c3ccccc3n2)cc1 (stereo unspecified)	.	0
SMILES	YB-1 expr inh	U2OS ROS induce
C[C@@H]1CCCCO[C@H](CN(C)C(=O)Nc2ccccc2)[C@@H](C)CN([C@H](C)CO)C(=O)c2cc(NC(=O)CCC(F)(F)F)ccc2O1	-0.0046	19
CCN(CC)C(=O)Cn1ncc2c(C)n(Cc3ccccc3F)c(C)c2c1=O	.	-3
COCCOC(=O)N1C(=O)[C@@]2(c3cc(C#CCCO)ccc31)[C@H](C(=O)NC[C@H](O)c1ccccc1)[C@H]1C(=O)O[C@H](c3ccccc3)[C@H](c3ccccc3)N1[C@@H]2c1ccccc1OCCO	0.2	23
N#Cc1cc2c(=O)n3ccccc3nc2n(CCc2ccccc2)c1=O	.	22
COC(=O)c1c(C)nn(-c2ccccc2)c1-n1c(C)ccc1C	.	-5
COC(=O)C(CC#Cc1ccc2c(c1)[C@]1(C(=O)N2)[C@H](c2ccc(OCCO)cc2)N2[C@H](c3ccccc3)[C@H](c3ccccc3)OC(=O)[C@H]2[C@@H]1C(=O)N1CCCCCCC1)C(=O)OC	0.048	128*
CC(C)OC(=O)CSc1nc(-c2cccs2)cc(C(F)(F)F)c1C#N	.	68
CCc1c(C)c(C#N)c2nc3ccccc3n2c1NCCC(C)C	.	157*
O=c1cc(N2CCOCC2)oc2c1ccc1ccccc12	-0.33	-2
COc1ccc(C2(CNC(=S)Nc3ccccc3)CCOCC2)cc1	.	10
C[C@H]1CN([C@@H](C)CO)C(=O)c2cc(N(C)C)ccc2O[C@@H]1CN(C)Cc1ccc(-c2ccccc2)cc1	0.2	206*
C[C@@H]1CN([C@@H](C)CO)C(=O)Cc2cc(NC(=O)c3ccncc3)ccc2O[C@@H]1CN(C)Cc1ccc(Oc2ccccc2)cc1	-0.065	5
CC(C)(C)c1ccc(-c2nnc(SCC(=O)Nc3ccccc3[N+](=O)[O-])o2)cc1	.	1
O=C(CSCC(=O)c1ccc2c(c1)Cc1ccccc1-2)Nc1ccccc1	.	26
O=S(=O)(C1=CC23CCCC2(C=C(S(=O)(=O)c2ccc(Cl)cc2)C3)C1)c1ccc(Cl)cc1 (stereo unspecified)	-0.75	81*
O=S(=O)(Nc1ccncc1)c1ccc2ccccc2c1	.	1
O=c1c2ccccc2nc(SCc2cccc3nsnc23)n1-c1ccccc1	.	5
COCCOC(=O)N1C(=O)[C@@]2(c3cc(C#CC4=CCCCC4)ccc31)[C@H](c1ccccc1OCCO)N1[C@H](c3ccccc3)[C@H](c3ccccc3)OC(=O)[C@H]1[C@@H]2C(=O)NC[C@H](O)c1ccccc1	-0.21	144*
O=C(CCSc1nc(-c2ccccc2)cs1)Nc1ccccc1	.	106*
Cn1c(SCCC(=O)O)nnc1-c1ccncc1	.	66
CCOC(=O)c1sc(-c2ccccc2)nc1OCc1c(Cl)cccc1Cl	.	7
CC(=O)Nc1ccc(NC(=O)CCSc2ccccc2)cc1	.	-2
O=C(C1CCC(Cn2c(=S)[nH]c3ccccc3c2=O)CC1)N1CCN(c2ccc(Cl)cc2)CC1 (stereo unspecified)	.	46
O=C(NCCC(c1ccccc1)c1ccccc1)c1cc2ccccc2c(=O)o1	-0.48	154*
Cc1cc2c(cc1S(=O)(=O)N1CCc3ccccc31)OCC(=O)N2	.	18
SMILES	YB-1 expr inh	U2OS ROS induce
CCCCn1nnc2c(=O)oc3ccccc3c21	.	187*
COc1ccc(S(=O)(=O)N(C)C[C@@H]2OCCCC[C@@H](C)Oc3ccc(NS(=O)(=O)c4ccc(F)cc4)cc3C(=O)N([C@H](C)CO)C[C@@H]2C)cc1	-0.24	128*
Cc1cccc(CN2CCC(CNC(=O)c3cc4c(=O)[nH]c5ccc(C)cc5c4s3)CC2)c1	.	2
C[C@@H]1CN([C@@H](C)CO)C(=O)c2cc(NC(=O)NC3CCCCC3)ccc2O[C@H]1CN(C)Cc1ccc(Oc2ccccc2)cc1	-0.13	50
Cc1cc(NCCO)n2c(nc3ccccc32)c1C#N	.	7
Cc1cc2c(cc1S(=O)(=O)N1CC(C)CC(C)C1)OCC(=O)N2 (stereo unspecified)	.	85*

From PubChem BioAssay
